A selection: hits, their analogues and other compounds. The true share with any hit is near 2.3%.
CHRM1 agonist = human M1 muscarinic receptor agonism; activation, % at 3 µM; CHO-K1 hM1, Fluo-8 calcium fluorescence, agonist mode; 0% DMSO, 100% acetylcholine EC100; P11229; actives 0.33% (n = 360,000);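 active = activation above the run's mean compound activation plus 3 SD, cut at about 16% in these data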;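 note: peak over basal fluorescence ratio within a 140 s kinetic read after compound addition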
Target sequence (P11229 whole entry, looked up): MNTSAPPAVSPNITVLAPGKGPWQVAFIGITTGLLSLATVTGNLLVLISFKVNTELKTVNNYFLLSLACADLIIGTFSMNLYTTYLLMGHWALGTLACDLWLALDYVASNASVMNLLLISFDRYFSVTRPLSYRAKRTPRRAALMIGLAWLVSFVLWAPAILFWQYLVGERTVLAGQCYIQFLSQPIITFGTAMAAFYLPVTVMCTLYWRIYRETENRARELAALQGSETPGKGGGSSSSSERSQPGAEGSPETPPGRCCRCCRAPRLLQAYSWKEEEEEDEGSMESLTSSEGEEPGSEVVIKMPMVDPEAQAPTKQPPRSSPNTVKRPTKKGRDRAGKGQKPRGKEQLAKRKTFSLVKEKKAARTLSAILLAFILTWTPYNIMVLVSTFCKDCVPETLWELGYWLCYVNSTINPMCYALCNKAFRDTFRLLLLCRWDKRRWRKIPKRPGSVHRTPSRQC
M1 antag = blocks human M1 muscarinic receptor; P11229; CHO-K1 hM1, Fluo-8 calcium fluorescence, ACh EC80 antagonist; inhibition, % at 3 µM; actives 1.3% (n = 360,000); AID 588852;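 active = percent inhibition above its own plate's cutoff, namely the mean of that plate's compound wells plus 3 SD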;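 note: peak over basal fluorescence ratio during 140 s after agonist addition; 0% = ACh EC80 plus DMSO and 100% = DMSO alone without agonist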
CHO-K1 Ca PAM = nonselective activator or artifact in parental CHO-K1 calcium assay. ATP EC20, Fluo-8 calcium fluorescence; 0% at ATP EC20, 100% at ATP max. activation, % at 3 µM. actives 0.02% (n = 360,000);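 active = activation above the run cutoff, the mean activation of all test compounds plus 3 SD, cut at about 40% in these data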;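 note: peak over basal fluorescence ratio in a 140 s read after ATP addition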
M1 ag parental = counter-screen for M1 agonists: effect in parental CHO-K1 cells. actives 0.48% (n = 360,000). activation, % at 3 µM. Fluo-8 calcium fluorescence; scaled to maximal ATP response, vehicle zero; in the data active = activation above about 15%;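 note: untransfected CHO-K1 host cells lacking M1 receptor as counterscreen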
M1 PAM = human CHRM1 positive allosteric modulation; activation, % at 3 µM; AID 588819; P11229; actives 0.088% (n = 360,000); CHO-K1 hM1, Fluo-8 calcium fluorescence, ACh EC20; 0% = ACh EC20, 100% = maximal ACh; in the data active = activation above about 19%, passing the limit was not always enough
CHO-K1 Ca antag = M1 antagonist counterscreen hit in parental CHO-K1 cells; ATP-induced calcium, Fluo-8 fluorescence; inhibition, % at 3 µM; actives 0.6% (n = 360,000);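 active = inhibition above a per-plate cutoff, the plate's mean sample inhibition plus 3 SD, cut at about 24% in these data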;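 note: 0% = DMSO plus EC80 ATP and 100% = DMSO alone without ATP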
* marks the source's active call; other numbers are inactive results.

SMILES	CHRM1 agonist	M1 antag	CHO-K1 Ca PAM	M1 ag parental	M1 PAM	CHO-K1 Ca antag
Cc1c(O)cc2c(c1O)C(=O)CC(c1ccccc1)O2 (stereo unspecified)	58*	102*	-14	26*	-33	85*
Cn1ncc2c(NCCc3ccccc3)nc(Cl)nc21	3	-14	11	3	5	-11
CCCNC(=O)c1ccc(C2SCC(=O)N2CCc2ccccc2)cc1 (stereo unspecified)	-9	-2	16	4	3	-5
CC(=O)N1CCc2ccc(S(=O)(=O)N3CCc4ccccc43)cc21	-3	35*	-17	10	-20	13
N#CCCCc1cc2cc(F)ccc2cn1	-5	8	-4	0	-3	4
CCc1ccc(NC(=O)C2CCC(CNC(=O)[C@@H]3Cc4ccccc4CN3)CC2)cc1 (stereo partly specified)	-2	4	-2	5	-7	-15
CC(C)(C)c1cc2cccnc2n1Cc1cccc(Cl)c1	-5	31*	0	0	-12	-8
CCOc1ccccc1OC(=O)c1ccco1	-1	12	-6	0	3	27*
C=CCNC(=S)NNC(=O)c1cccn(Cc2cccc(Cl)c2)c1=O	-6	21*	9	0	-21	-3
CCOC(=O)c1c(C)n(C)c2ccc(OCC(O)CNCCc3ccccc3)cc12 (stereo unspecified)	-8	-8	4	12	6	31*
C1=C(CCNc2ncnc3c2[nH]c2ccccc23)CCCC1	-4	22	6	15*	-13	29*
O=c1[nH]c2cc(Cl)c(Cl)cc2o1	5	-15	5	4	7	-5
CN(C/C=C/c1ccccc1[N+](=O)[O-])Cc1ccccc1	-10	55*	-1	0	-30	-6
Cc1c(NC(=O)c2nn3c(C(F)(F)F)cc(-c4ccccc4)nc3c2Cl)c(=O)n(-c2ccccc2)n1C	-6	21	-12	2	-14	16
O=C(NCCN1CCOCC1)c1ccc2c(c1)N(Cc1ccccc1)C(=O)CS2	-8	30*	6	0	-21	-10
CCC(=O)c1ccc(OCC(=O)OCC(=O)Nc2ccc(C)c(S(=O)(=O)N3CCCCC3)c2)cc1	3	17	2	16*	-17	-4
O=C(O)c1nn(Cc2csc(-c3ccccc3)n2)c(=O)c2ccccc12	6	-6	2	0	16	-17
CCN1C(=O)CSc2ccc(C(=O)NCCCN3CCOCC3)cc21	-14	-6	8	0	5	-13
c1ccc(COc2ccc(CNCc3cccnc3)cc2)cc1	-12	31*	24	3	-32	-8
Cc1ccccc1OCc1nc2ccccc2c(=O)n1/N=C/c1cn[nH]c1-c1ccccc1	-2	29*	-7	5	-15	16
C=CCO/N=C(/C)c1ccc(Oc2cnccn2)cc1	-7	-2	-11	0	-4	13
CC(=O)C1=CCC(c2ccc(C)cc2)N(S(=O)(=O)c2ccc(C)cc2)C1 (stereo unspecified)	-4	-4	3	2	-4	2
N#Cc1cc(NC(=O)c2ccc(Cl)cc2)ccc1Sc1ccccc1	-2	32*	9	8	-20	9
CCOc1ccc(NC(=S)NCc2ccco2)cc1	-8	11	16	17*	-6	14
Cc1cccc(NC(=O)COC(=O)c2cccc3c2C(=O)c2ccccc2C3=O)c1C	-7	29*	17	4	-17	-4
SMILES	CHRM1 agonist	M1 antag	CHO-K1 Ca PAM	M1 ag parental	M1 PAM	CHO-K1 Ca antag
CCN(CC)CCN1c2ccccc2Sc2ccccc21	-5	100*	5	5	-24	-4
O=C(COc1ccccc1Cl)c1ccc[nH]1	-11	29*	9	2	-5	8
CSC(=Nc1ccccc1)N=C(SCc1ccccc1)N(C)C	2	49*	6	9	-25	18
COCCN(C(=O)CCl)C(C(=O)NC1CCCCC1)c1ccccc1C (stereo unspecified)	-7	-9	-8	0	6	14
CC1=C(C(=O)N(C)C)CC(CC(=O)NC(c2ccccc2)c2ccccc2)C(=O)N1CCCN1CCCC1=O (stereo unspecified)	2	-14	9	0	15	-9
CCOc1ccc(NC(=O)CN(C)C(=O)c2ccccc2OCCOc2ccccc2)cc1OCC	-1	-5	-4	3	4	-8
Cn1nccc1C(=O)c1ccc(Cl)cc1	-3	-21	-9	-1	0	24*
N#C/C(=C/c1cccc(O)c1)C(=O)NCc1ccc(Cl)cc1	17*	28*	11	3	2	-10
CCN(CC)CCC(=O)N1c2ccccc2Sc2ccc(NC(=O)OC)cc21	-9	23	0	0	-26	-6
Cc1nn(CC(=O)N(C)Cc2ccccc2)c(=O)c2cccn12	-2	-1	-20	0	3	-2
COc1ccc(-c2nnc(NC(=O)C(C)C)s2)c(OC)c1	-1	39*	28	5	-10	-4
NS(=O)(=O)c1ccc(NC(=O)COC(=O)C2CC2)cc1	0	-5	19	0	1	-9
Nc1c(Cl)ncnc1N/N=C/c1ccncc1	-2	-9	-20	-1	8	26*
C=CCNc1nc2c(c(=O)n(C)c(=O)n2C)n1CCCCCC	-3	16	2	2	-1	12
CCOc1ccccc1N1CC(C(=O)N(Cc2nnc(-c3ccccc3Cl)o2)C2CC2)CC1=O (stereo unspecified)	-6	8	-4	2	-8	-6
OC[C@H]1O[C@@H](c2nc3ccc(-c4nc(-c5ccc(Br)cc5)no4)cc3[nH]2)C[C@@H]1O	16*	-14	12	1	23	-14
CCc1ccc(C(=O)NNC(=O)C2CSC3(C)CCC(=O)N23)cc1 (stereo unspecified)	-2	-4	14	1	6	-7
COC(=O)c1nc(-c2ccccc2)nc(-c2ccccc2)c1C(=O)OC	-2	1	16	2	1	-12
O=C(C[n+]1cc(-c2ccc(Cl)cc2)n2c1CCCCC2)c1ccccc1	-8	14	-15	0	-8	0
Cc1cccc(OCC(=O)Nc2ccc3c(c2)nc(CCN2CCN(c4ccccn4)CC2)n3C)c1	3	88*	-16	12	-22	13
Cc1oc(-c2ccc(Cl)cc2)nc1CS(=O)CC(=O)NCCN1CCCC1 (stereo unspecified)	-11	-2	-4	0	0	25*
C=CCN(c1ccccc1)S(=O)(=O)c1cccc(C(=O)Nc2ncccc2O)c1	-3	-2	2	6	2	9
O=C(CNS(=O)(=O)c1ccc(Br)s1)NCc1ccc(F)cc1	-9	1	7	3	-6	-16

Source: PubChem
